{
  "source": "PubChem BioAssay AID1469",
  "about": "(National Center for Advancing Translational Sciences (NCATS), 2008)",
  "note": "Screen size: about 280,000 compounds; about 180 (0.064%) were called active. Calls come from the whole dose curve; as a rule, active = well fitted inhibition curve with a large enough effect; inconclusive = small, poorly fitted or top-dose-only effect, or effect the other way; inactive = flat fitted curve, though single readings scatter. What follows is part of a selection rich in actives, with near analogues and random picks from the rest. Potency is the fitted concentration of half-maximal effect.",
  "data": [
    {"target": "Thyroid hormone receptor beta (Homo sapiens) (UniProt P10828)", "sequence (P10828 whole entry, looked up)": "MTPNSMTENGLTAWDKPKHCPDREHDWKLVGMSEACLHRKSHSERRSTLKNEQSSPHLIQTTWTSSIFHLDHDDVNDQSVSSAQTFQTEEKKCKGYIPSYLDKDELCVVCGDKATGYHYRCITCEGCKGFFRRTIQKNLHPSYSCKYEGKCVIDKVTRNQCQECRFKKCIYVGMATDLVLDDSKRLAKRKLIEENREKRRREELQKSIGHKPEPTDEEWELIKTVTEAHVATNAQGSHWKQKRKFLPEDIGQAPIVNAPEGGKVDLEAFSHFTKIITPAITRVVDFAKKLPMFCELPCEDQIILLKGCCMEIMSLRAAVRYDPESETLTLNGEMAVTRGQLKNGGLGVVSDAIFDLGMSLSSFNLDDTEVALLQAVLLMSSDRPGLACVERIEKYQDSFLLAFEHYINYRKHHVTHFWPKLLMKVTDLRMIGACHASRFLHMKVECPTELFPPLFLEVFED", "experiment": "qHTS for Inhibitors of the Interaction of Thyroid Hormone Receptor and Steroid Receptor Coregulator 2; note: nearly all actives have a fitted effect of over 50% in size;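 for activity change, negative = inhibition: plate controls were bound peptide for no effect and peptide without receptor for full effect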", "conditions": "TRbeta-SRC2 peptide binding, fluorescence polarization, receptor liganded with 1 µM T3; series mostly up to 106 µM; activity change, negative = inhibition: at the top concentration", "description": "NIH Molecular Libraries Probe Production Network [MLPCN]\nNIH Chemical Genomics Center [NCGC]\nAssay Provider: R. Kip Guy, St. Jude Children's Research Hospital\nThyroid receptor (TR) regulates many homeostatic processes including basal metabolism, cardiovascular function, body weight, and lipid trafficking. TR modulators are potential therapeutics for obesity and hyperlipidemias but current thyroid analogs have undesirable side effects, particularly cardiac stimulation. To identify inhibitors that specifically prevent the interaction of TR with the steroid receptor coregulator 2 (SRC2), a fluorescence polarization assay was screened. This assay detects interaction of the ligand-binding domain of human TRb with a Texas Red labeled SRC2 peptide, corresponding to a 20 amino acid region of the nuclear receptor interaction domain (Arnold et al., 2006). Small molecule inhibitors that block the interaction of TR and SRC2 are detected by a decrease in fluorescence polarization.\nArnold, L. A.; Estebanez-Perpina, E.; Togashi, M.; Shelat, A.; Ocasio, C. A.; McReynolds, A. C.; Nguyen, P.; Baxter, J. D.; Fletterick, R. J.; Webb, P.; Guy, R. K. A high-throughput screening method to identify small molecule inhibitors of thyroid hormone receptor coactivator binding. Sci STKE 2006, p 13.\nNCGC Assay Protocol Summary:\nFor screening, 5 uL/well 0.6 uM TRb and 20 nM SRC2 Texas Red in protein buffer (20mM Tris hydrochloride, 100mM NaCl, 10% glycerol, 1mM EDTA, 0.01% NP-40, 1mM DTT, 1uM T3 and 5% DMSO) was dispensed into black solid 1536-well plates (Grenier) using a solenoid-based dispenser. Following transfer of 23 nL compound or DMSO vehicle by a pin tool, the plates were centrifuged 15 s at 1000 RPM and incubated 5 hr at ambient temperature. The plates were read by an Envision (Perkin Elmer) to detect fluorescence polarization of SRC2 Texas Red (555 nm excitation and 632 nm emission). Data were normalized to unbound (all components except TRb) and bound SRC2 Texas Red controls. In this assay, we provide % activity data for each concentration as well as potencies for the active compounds.\nKeywords: NIH Roadmap, MLPCN, MLI, MLSMR, qHTS, NCGC, qHTS, thyroid hormone receptor, steroid receptor coactivator, fluorescence polarization", "values": [
      {"smiles": "CCOc1ccc(OCC)c(NC(=O)CN(c2ccc(C)cc2)S(=O)(=O)c2c(C)n[nH]c2C)c1", "activity change, negative = inhibition": "-4.13% (inactive)"},
      {"smiles": "CCOc1ccc(C2C(=O)N(C3CCCCC3)CC(=O)N2CCC2=CCCCC2)cc1OC", "note": "(stereo not given)", "activity change, negative = inhibition": "-5.28% (inactive)"},
      {"smiles": "COc1ccc(Cl)cc1-n1c(CCC(=O)O)ccc1-c1ccc(C)cc1", "activity change, negative = inhibition": "-2.76% (inactive)"},
      {"smiles": "COc1ccc(CCNC(=O)c2nn(C)c3c2CSc2ccccc2-3)cc1OC", "activity change, negative = inhibition": "-1.01% (inactive)"},
      {"smiles": "COc1ccc(NC(=O)CSc2nc3ccccc3n2CC(=O)N2CCCCC2C)cc1", "note": "(stereo not given)", "activity change, negative = inhibition": "-6.31% (inactive)"},
      {"smiles": "Cc1ccc(Nc2c(-c3ccc(N(C)C)cc3)nc3nc[nH]n23)cc1", "activity change, negative = inhibition": "2.09% (inactive)"},
      {"smiles": "COc1ccc(NC(=O)C2CCN(c3ccc(Sc4ccc(C)cc4)nn3)CC2)c(OC)c1", "activity change, negative = inhibition": "-5.8% (inactive)"},
      {"smiles": "CCN(CC)c1cc(NC2CCCCC2)c2c3c(onc13)-c1ccccc1C2=O", "activity change, negative = inhibition": "-2.27% (inactive)"},
      {"smiles": "CSc1ccc(C2C(C(=O)Nc3ccccc3)=C(C)Nc3nc4ccccc4n32)cc1", "note": "(stereo not given)", "activity change, negative = inhibition": "-8.79% (inactive)"},
      {"smiles": "COc1c(O)c2c(=O)cc(OC)c3c4c(OC)cc(=O)c5c(O)c(OC)c6c(c(c1C[C@@](C)(O)[C@H]6C(C)=O)c23)c54", "Potency": "35.5 µM (active)"},
      {"smiles": "CCOc1ccccc1CNC(=O)Nc1cn(CC(C)C)c(=O)c2ccccc12", "activity change, negative = inhibition": "-27.3% (inactive)"},
      {"smiles": "COc1cc(NC(=O)c2noc3c2CSc2ccccc2-3)cc(OC)c1OC", "activity change, negative = inhibition": "3.67% (inactive)"},
      {"smiles": "CN(C)c1ccc(N/C=C/C(=O)C(F)(F)F)cc1", "Potency": "44.7 µM (active)"},
      {"smiles": "COc1ccc(Cl)cc1NC(=O)c1sc2nc3c(cc2c1N)CN(C)CC3", "activity change, negative = inhibition": "0.478% (inactive)"},
      {"smiles": "Cc1cc2c(cc3c(SCc4cccc(Cl)c4)nnc(C)n32)o1", "activity change, negative = inhibition": "7.69% (inactive)"},
      {"smiles": "CCOc1ccc(-c2cc(C)n3nc(C(=O)Nc4ccc(C)c(C)c4)cc3n2)cc1", "activity change, negative = inhibition": "3.95% (inactive)"},
      {"smiles": "Cc1c(C)n(Cc2ccc(Cl)cc2)c2ccc(C(=O)NCCc3ccc(S(N)(=O)=O)cc3)cc12", "activity change, negative = inhibition": "-3.01% (inactive)"},
      {"smiles": "CCOC(=O)c1cnc2c(C)cc(C)cc2c1Nc1ccc(N2CCOCC2)cc1", "activity change, negative = inhibition": "4.22% (inactive)"},
      {"smiles": "O=S(=O)(c1ccc2nc(NCc3ccccc3Cl)ccc2c1)N1CCCCC1", "activity change, negative = inhibition": "-4.04% (inactive)"},
      {"smiles": "CCc1c(C(=O)O)c(=O)cnn1-c1ccc(Cl)cc1", "activity change, negative = inhibition": "-9.72% [at 201 µM] (inactive)"},
      {"smiles": "Cc1ccc(CN2CCc3nc(N4CCN(C)CC4)ncc3C2)cc1", "activity change, negative = inhibition": "-3.16% (inactive)"},
      {"smiles": "Cc1cc(C)cc(NC(=O)CSc2oc(-c3ccccc3)nc2S(=O)(=O)c2ccc(Cl)cc2)c1", "activity change, negative = inhibition": "3.51% (inactive)"},
      {"smiles": "COc1cccc(-c2nc(CS(=O)(=O)CC(=O)N3CCN(c4cc(C)ccc4C)CC3)c(C)o2)c1", "activity change, negative = inhibition": "3.54% (inactive)"},
      {"smiles": "O=C(C1CCCN(S(=O)(=O)c2cccc3nonc23)C1)N1CCN(c2ccccc2F)CC1", "note": "(stereo not given)", "activity change, negative = inhibition": "-9.58% (inactive)"},
      {"smiles": "COc1ccc(-n2ccnc(NCCc3ccc(Cl)cc3)c2=O)cc1OC", "activity change, negative = inhibition": "5.85% (inactive)"},
      {"smiles": "COc1ccccc1Nc1c2c(nc3ccc(NC(=O)/C=C/c4cc(OC)c(OC)c(OC)c4)cc13)CCCC2", "activity change, negative = inhibition": "-2.02% (inactive)"},
      {"smiles": "CCCOc1ccc(N/C=C/C(=O)C(C)(C)C)cc1", "activity change, negative = inhibition": "4.71% (inactive)"},
      {"smiles": "CCOc1ccccc1NC(=O)Cn1c2ncccc2c(=O)n1-c1ccc(C)c(C)c1", "activity change, negative = inhibition": "-4.71% (inactive)"},
      {"smiles": "Cc1ccc(OCC(=O)Nc2ccc(Cl)c(-c3nc4ccccc4[nH]3)c2)cc1C", "activity change, negative = inhibition": "11.7% (inactive)"},
      {"smiles": "Clc1cccc(-n2ncc3c(NCCc4ccccc4)ncnc32)c1", "activity change, negative = inhibition": "10.7% (inactive)"},
      {"smiles": "COc1ccccc1N1CCN(C(=O)C2CCN(S(=O)(=O)c3c(C)noc3/C=C/c3ccc(C)cc3)CC2)CC1", "activity change, negative = inhibition": "7.45% (inactive)"},
      {"smiles": "CC1=C(c2ccc(C)cc2)S(=O)(=O)NC1=NCCCN1CCN(c2cc(C)ccc2C)CC1", "activity change, negative = inhibition": "-0.687% (inactive)"},
      {"smiles": "O=C(/C=C/c1ccccc1[N+](=O)[O-])OC1CCCCC1=O", "note": "(stereo not given)", "activity change, negative = inhibition": "0.395% (inactive)"},
      {"smiles": "COc1ccc(-c2cn3nc(N4CCC(C(=O)Nc5cccc(C)c5C)CC4)sc3n2)cc1", "activity change, negative = inhibition": "2.88% (inactive)"},
      {"smiles": "Cc1nc2nc(NCc3cccc(Br)c3)[nH]n2c(=O)c1Cc1ccccc1", "activity change, negative = inhibition": "-7.16% (inactive)"},
      {"smiles": "COc1ccc(-c2cccc(NS(=O)(=O)c3cc(C)c(OC)c(C)c3C)c2)nn1", "activity change, negative = inhibition": "-3.96% (inactive)"},
      {"smiles": "CCn1c(C)c(C)c2cc(C(=O)NCCc3cc(OC)ccc3OC)ccc21", "activity change, negative = inhibition": "-5.66% (inactive)"},
      {"smiles": "CN1CCN(c2oc(-c3ccc(COc4ccc(Cl)cc4)o3)nc2C#N)CC1", "activity change, negative = inhibition": "-3.91% (inactive)"},
      {"smiles": "COc1cccc(NC(=O)CSc2cc(=O)n(C)c3ccc(Cl)cc23)c1", "activity change, negative = inhibition": "-5.98% (inactive)"},
      {"smiles": "COC(=O)c1sc(=S)n(-c2ccc(Cl)cc2)c1C", "activity change, negative = inhibition": "-4.22% (inactive)"},
      {"smiles": "COc1ccc(C)cc1NC(=O)C(=O)NCCc1sc(-c2cccc(C)c2)nc1C", "activity change, negative = inhibition": "2.44% (inactive)"},
      {"smiles": "Cc1ccc(-c2nc3ccccn3c2Nc2c(C)cccc2C)o1", "activity change, negative = inhibition": "2.13% (inactive)"},
      {"smiles": "Cc1nc2ccn(Cc3cccs3)c(=O)c2cc1C(=O)NCc1ccc(Cl)cc1", "activity change, negative = inhibition": "-1.99% (inactive)"},
      {"smiles": "COc1cc(OC)c(NC(=O)N2CC3CCCN3c3ccccc32)cc1Cl", "note": "(stereo not given)", "activity change, negative = inhibition": "7.62% (inactive)"},
      {"smiles": "CCOC(=O)Cn1c(=O)n(-c2ccccc2OC)c2nc(-c3cccc(F)c3)nc(C(N)=O)c21", "activity change, negative = inhibition": "4.92% (inactive)"},
      {"smiles": "CCCn1c(NCc2ccc(N(CC)CC)cc2)nc2ccccc21", "activity change, negative = inhibition": "5.29% (inactive)"},
      {"smiles": "Cc1cccc(CC(=O)Nc2cccc(-c3cn4cccnc4n3)c2)c1", "activity change, negative = inhibition": "-4.22% (inactive)"},
      {"smiles": "COc1cccc(-n2cc(C(=O)NCc3cccc(Cl)c3)c3ccccc3c2=O)c1", "activity change, negative = inhibition": "5.09% (inactive)"},
      {"smiles": "COc1ccccc1N1CCN(CCCNC(=O)c2cnn(-c3ccccc3Cl)c2C2CCN(C(=O)OC(C)(C)C)CC2)CC1", "activity change, negative = inhibition": "5.02% (inactive)"},
      {"smiles": "CCOC(=O)c1c(C)oc2nc(C)nc(N(CC(C)C)CC(C)C)c12", "activity change, negative = inhibition": "-1.94% (inactive)"},
      {"smiles": "CCN(CC)S(=O)(=O)c1nnc(NC(=O)COc2ccccc2Cl)s1", "activity change, negative = inhibition": "6.08% (inactive)"},
      {"smiles": "Cc1cccc(Cn2c(SCc3ccc(C(=O)N4CCC(C)CC4)cc3)nc3ccncc32)c1", "activity change, negative = inhibition": "5.36% (inactive)"},
      {"smiles": "Cc1ccc(C)c(Nc2nnc(-c3ccc(C)c(S(=O)(=O)N4CCCCC4)c3)c3ccccc23)c1", "activity change, negative = inhibition": "-0.116% (inactive)"},
      {"smiles": "COc1ccc(N2CCN(C(=O)C3CCCN(C(=O)c4cc5sccc5n4C)C3)CC2)cc1", "note": "(stereo not given)", "activity change, negative = inhibition": "-10.4% (inactive)"},
      {"smiles": "CSc1ccccc1NC(=O)CCS(=O)(=O)c1nc(-c2cccs2)cc(C(F)(F)F)n1", "activity change, negative = inhibition": "-1.72% (inactive)"},
      {"smiles": "O=C(/C=C/Nc1ccccc1OC(F)(F)F)C(F)(F)F", "activity change, negative = inhibition": "5.17% (inactive)"},
      {"smiles": "CCOc1cccc(CC(=O)N2CCc3c([nH]c4ccccc34)C2c2ccc(OC)cc2)c1OCC", "note": "(stereo not given)", "activity change, negative = inhibition": "-4.13% (inactive)"},
      {"smiles": "COc1ccc(-c2cn3c(n2)sc2cc(C(=O)Nc4ccccc4F)ccc23)cc1", "activity change, negative = inhibition": "0.784% (inactive)"},
      {"smiles": "O=C(CSc1nccn1-c1ccc(F)cc1)Nc1cccc2ccccc12", "activity change, negative = inhibition": "-1.67% (inactive)"},
      {"smiles": "COc1cccc(N2CCN(S(=O)(=O)c3cc(Br)cc4c3N(C(=O)C3CC3)CC4)CC2)c1", "activity change, negative = inhibition": "-4.31% (inactive)"}
    ]}
  ]
}
